Experimental data published in PubChem BioAssay (EPA / NIEHS).
“And” between values parts separate entries of the source, which are not always exact repeats. Equal entries are not always repeated. The source made the active and inactive calls. Rule for the calls: active = hit-call score of the fitted dose curve at least 0.9, where 1 is the maximum; inactive = score below 0.9.

Experiment: IUF_NPC2a_radial_glia_migration_72hr: Leibniz Research Institute for Environmental Medicine (IUF) 72-hour Neural Progenitor Cell Migration Assay for Radial Glia Migration (NPC2a) (AID 2284299)
Method: IUF_NPC2-5 is a cell-based, multiplexed assay that uses hNPC, a human primary neural progenitor cells, with measurements taken at 72 or 120 hours after chemical dosing in a 96-well plate. Human neural progenitor cells (hNPC) are generated from human fetal brain cortex at gestational week (GW) 16-19. In the neural progenitor cell migration and differentiation assay (NPC2-5), hNPCs grown as spheres are plated on an extracellular matrix and migrate and differentiate out of the sphere core. The processes radial glia migration, neuronal and oligodendrocyte migration as well as neuronal differentiation, neuronal morphology and oligodendrocyte differentiation are studied using automated phase contrast imaging and automated fluorescence imaging in combination with high content image analysis. In parallel, the cell viability is assessed using an alamar blue viability assay and the cytotoxicity using a lactate dehydrogenase dependent membrane integrity assay.IUF_NPC2a_radial glia_migration_72hr is one of 12 assay components measured from the IUF_NPC2-5 assay. The migration distance of radial glia at 72 hr is assessed in um from the edge of the sphere core to the edge of the migration area based on brightfield images of each well. Therefore, each plate is scanned using a high content imaging device. Images are exported and the migration distance is measured manually in four directions using ImageJ. The mean of four measures per well is used as raw data input.Data from the IUF_NPC2a_radial_glia_migration_72hr component was analyzed at the endpoint IUF_NPC2a_radial_glia_migration_72hr in the positive analysis fitting direction relative to DMSO as the negative control and baseline of activity. Using a type of migration reporter, gain or loss-of-signal activity can be used to understand developmental effects.
Culture protocol: After the cell expansion period the cells are cultured for up to four weeks in which they are passaged every week as described in 3.6. Between one to three days after passaging spheres at a size of 0.3 mm are picked for the test method. For the assessment of neural progenitor cell migration and differentiation, the spheres are plated on poly-D-lysine/laminin coated 96-well flat bottom plates in differentiation medium (N2) to initiate migration and differentiation. Thereby one 0.3 mm big sphere is plated in the middle of a well. The differentiation medium consists of DMEM and Ham's F12 at a ratio of 3 to 1 supplemented with 1% N2 and 1% penicillin and streptomycin. Within 5 days NPCs radially migrate out of the sphere core and differentiate into radial glia cells (nestin positive), neurons (TUBB3 positive), oligodendrocytes (O4 positive) and astrocytes (GFAP positive). Cultivation during the test method is performed at 37C and 5% CO2 at a ph of 7.2-7.6.Exposure: 0.3 mm big hNPC are plated in the already prepared test conditions. Exposure starts at day 0 of differentiation and is continued over five days of differentiation until the experiment is terminated. Cells are fed with fresh medium at day 3 of differentiation. Therefore, half of the test condition solution (e.g. solvent control or compound dilution) is replaced by freshly prepared test condition solution.Test Method: Migration distance and cytotoxicity is determined after 72 hours based on brightfield images of each well. The assay is terminated by the assessment of cell viability and cytotoxicity as well as cell fixation after 120 h. Immunocytochemistry is performed for Hoechst positive nuclei, TUBB3 positive neurons and O4 positive oligodendrocytes. On the ICC images, migration after 120 hours, neuronal and oligodendrocyte number, neuronal morphology and neuron/oligodendrocyte specific migration is assessed. immunocytochemical staining (ICC) generates an image for each sphere. The plates are scanned using an automated high content imaging device and all nuclei and their positions are determined automatically based on their intensity and size. […]

**Q.** With `COP(=O)(OC)OC(Br)C(Cl)(Cl)Br` (centres undefined) as the compound, how does the AC50 read?
**A.** 39 µM (active)

**Q.** Which outcome does the source give for `CN1COCN(Cc2cnc(Cl)s2)C1=N[N+](=O)[O-]` here?
**A.** inactive

**Q.** For `O=[N+]([O-])c1cc(C(F)(F)F)c(Cl)c([N+](=O)[O-])c1Nc1ncc(C(F)(F)F)cc1Cl`, which AC50 is on record?
**A.** 0.73 µM (active)

**Q.** For `CCOC(=O)CC(SP(=O)(OC)OC)C(=O)OCC` (centres undefined), which outcome is on record?
**A.** inactive

**Q.** With `CCOP(=S)(Oc1cnc(C(C)(C)C)nc1)OC(C)C` (centres undefined) as the compound, how does the outcome read?
**A.** inactive

**Q.** For `S=C1NCCN1`, which outcome is on record?
**A.** inactive

**Q.** For `CN(C)[C@@H]1C(=O)C(C(N)=O)=C(O)[C@@]2(O)C(=O)C3=C(O)c4c(O)cccc4[C@@](C)(O)[C@H]3[C@H](O)[C@@H]12`, which AC50 is on record?
**A.** 76.1 µM (active)

**Q.** For `COP(=O)(NC(C)=O)SC` (centres undefined), which outcome is on record?
**A.** inactive

**Q.** With `CCOP(=S)(OCC)OC(Cl)C(Cl)(Cl)Cl` (centres undefined) as the compound, how does the outcome read?
**A.** inactive

**Q.** Which outcome does the source give for `COP(=O)(OC)C(O)C(Cl)(Cl)Cl` (centres undefined) here?
**A.** inactive

**Q.** For `CCCCSP(=O)(SCCCC)SCCCC`, which outcome is on record?
**A.** inactive

**Q.** With `CC(C)N(C(=O)SCC(Cl)=C(Cl)Cl)C(C)C` as the compound, how does the outcome read?
**A.** inactive

**Q.** With `CCOP(=O)(NC(C)C)Oc1ccc(SC)c(C)c1` (centres undefined) as the compound, how does the outcome read?
**A.** inactive

**Q.** With `CCOP(=S)(OCC)Oc1cc(C)nc(C(C)C)n1` as the compound, how does the outcome read?
**A.** inactive

**Q.** With `C[N+]1(C)CCCCC1` as the compound, how does the outcome read?
**A.** inactive

**Q.** Which outcome does the source give for `CCCSP(=O)(OCC)SCCC` here?
**A.** inactive

**Q.** For `C=C(C)[C@H]1Cc2c(ccc3c2O[C@@H]2COc4cc(OC)c(OC)cc4[C@@H]2C3=O)O1`, which AC50 is on record?
**A.** 220 nM (active) and 4.24 nM (active)

**Q.** For `CC(=NC#N)N(C)Cc1ccc(Cl)nc1`, which outcome is on record?
**A.** inactive

**Q.** Which outcome does the source give for `CCOP(=S)(OCC)SCCSCC` here?
**A.** inactive

**Q.** For `CC1=NNC(=O)N(/N=C/c2cccnc2)C1`, which outcome is on record?
**A.** inactive

**Q.** Which AC50 does the source give for `CC[C@H](C)[C@H]1O[C@]2(C=C[C@@H]1C)C[C@@H]1C[C@@H](C/C=C(\C)[C@@H](O[C@H]3C[C@H](OC)[C@@H](O[C@H]4C[C@H](OC)[C@@H](NC)[C@H](C)O4)[C@H](C)O3)[C@@H](C)/C=C/C=C3\CO[C@@H]4[C@H](O)C(C)=C[C@@H](C(=O)O1)[C@]34O)O2` here?
**A.** 2.13 µM (active) and 3.89 µM (active)

**Q.** For `CCOP(=O)(OCC)Oc1cc(C)nc(C(C)C)n1`, which outcome is on record?
**A.** inactive

**Q.** With `CSC1=N[C@@](C)(c2ccccc2)C(=O)N1Nc1ccccc1` as the compound, how does the outcome read?
**A.** inactive

**Q.** With `CON=C(C(=O)OC)c1ccccc1CON=C(C)c1cccc(C(F)(F)F)c1` as the compound, how does the outcome read?
**A.** inactive
